Screens (PubChem BioAssay)
A selection: hits, their analogues and other compounds. The true share with any hit is near 1.6%.
dFosB act: enhances mouse delta FosB homodimer DNA binding; purified delta FosB, TAMRA-CDK5 oligo fluorescence polarization; percent of positive-control signal above neutral wells; 340,000 compounds, 0.99% hits; P13346; activation, % at 25 µM;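 active = mean activation above about 17%, with every replicate also reaching it, limit read from the data, passing the limit was not always enough; inconclusive = only one of the two conditions met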
Target sequence (P13346 whole entry, looked up): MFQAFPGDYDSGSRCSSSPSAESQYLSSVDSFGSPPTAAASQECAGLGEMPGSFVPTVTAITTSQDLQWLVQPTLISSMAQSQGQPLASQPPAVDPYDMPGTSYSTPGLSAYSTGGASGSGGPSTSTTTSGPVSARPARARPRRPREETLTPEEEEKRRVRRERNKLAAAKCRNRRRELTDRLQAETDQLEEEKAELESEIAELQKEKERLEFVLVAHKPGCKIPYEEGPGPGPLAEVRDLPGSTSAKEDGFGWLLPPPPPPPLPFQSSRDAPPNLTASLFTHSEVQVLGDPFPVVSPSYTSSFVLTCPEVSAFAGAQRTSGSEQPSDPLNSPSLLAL
Dyrk1A ADPGlo: blocks rat Dyrk1A kinase activity; ADP-Glo luminescence, NFATc1 peptide; Q63470; inhibition, % at 12.5 µM; 310,000 compounds, 0.43% hits; in the data active = inhibition above about 50%
Bfl-1 A1 inh: inhibitors of the anti-apoptotic protein A1, read as caspase activation; MEF A1-2A-BIM cells, Caspase-Glo 3/7 luminescence, 3 h; percent of clofoctol response, vehicle zero; caspase activation, % (concentration not given with the values); 330,000 compounds, 0.066% hits; AID 2462;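 active = over half of replicate activation scores above 10%, or exactly half above 10 with the replicate mean above 10; inconclusive = replicate mean below 10 yet half the replicates above 10; inactive = over half of replicates below 10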
Beta2AR agonist: agonists of human beta-2 adrenergic receptor inducing internalization; response, % (concentration not given with the values); Am2.2-beta2AR cells, FAP receptor internalization, flow cytometry; AID 504454; 340,000 compounds, 0.43% hits;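 active = response above a set limit, near 3 SD of response in nonfluorescent compounds, cut at about 42% in these data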
Large screens that a line does not name were inactive.

COc1ccc(CN2C(=O)NC(=O)/C(=C\c3ccco3)C2=O)cc1	none
CN(C)c1ccc(/C=C/C=C/c2sc3ccccc3[n+]2C)cc1	dFosB act inconclusive
O=C1NC(=O)N(Cc2ccccc2)C(=O)/C1=C/C=C/c1ccco1	Beta2AR agonist 76
CC(=O)OC(C)(C)/C=C/C(=O)[C@](C)(O)[C@H]1[C@H](O)C[C@@]2(C)[C@@H]3CC=C4[C@H](C[C@H](O)C(=O)C4(C)C)[C@]3(C)C(=O)C[C@]12C	Beta2AR agonist 68 (no result: Bfl-1 A1 inh)
C[N+](C)(N)CCOC(=O)C(O)(c1ccccc1)C1CCCCC1 (stereo not given)	Beta2AR agonist 98
c1ccc2c(c1)[IH]c1ccccc1-2	dFosB act 33 (no result: Bfl-1 A1 inh)
Cc1ccc(/C=C2\C(=O)NC(=S)N(c3ccc(F)cc3)C2=O)s1	none
CC(=O)OC(C)(C)/C=C/C(=O)C(C)(O)C1[C@H](O)C[C@@]2(C)C3CC=C4C(CC[C@@H](O)C4(C)C)[C@]3(CO)C(=O)C[C@]12C (stereo not given in full)	Bfl-1 A1 inh 11, Beta2AR agonist 52
COc1ccc(C(=O)OC2C[C@H]3CC[C@@H](C2)N3O)cc1OC (stereo not given in full)	Beta2AR agonist 62
COc1cc2c(cc1O)C[C@H]1NCCc3cc4c(c-2c31)OCO4	dFosB act 24, Dyrk1A ADPGlo 72
CCN1/C(=C\C=C\C2=[N+](CC)c3ccccc3C2(C)C)C(C)(C)c2ccccc21	dFosB act 52
O=C(CCN1CC1)OCCOC(=O)CCN1CC1	Beta2AR agonist 55 (no result: Bfl-1 A1 inh)
CCOc1ccc(-n2c(-c3cccs3)nc3ccccc3c2=O)cc1	none
CCN(CC)c1ccc(/C=C/[N+](=O)[O-])cc1	Beta2AR agonist 63
CCOC(=O)CC1=C(C(=O)OCC)C2(C(=O)Nc3ccccc32)C(C#N)=C(N)O1 (stereo not given)	Bfl-1 A1 inh 6.5
CCN1C(=O)C(=C/C=C/c2ccco2)C(=O)N(CC)C1=S	dFosB act 57
CC[N+](CC)(CC)CCCOC(=O)C(O)(c1ccccc1)C1CCCCC1 (stereo not given)	none
CCOC(=O)NC1CCc2cc(OC)c(OC)c(OC)c2-c2ccc(OC)c(=O)cc21 (stereo not given)	none (no result: Bfl-1 A1 inh)
CN(C)c1ccc(/C=C/c2cc[n+](C)c3ccccc23)cc1	dFosB act 93 (no result: Bfl-1 A1 inh)
O=C1NC(=O)N(c2cccc(Cl)c2)C(=O)/C1=C\c1ccc(Sc2nc3ccccc3[nH]2)o1	dFosB act 49
CCCC1=C(C(=O)OCC)C2(C(=O)Nc3ccc(C)cc32)C(C#N)=C(N)O1 (stereo not given)	none
COc1cc2c(cc1OC)-c1c(OC)c(OC)cc3c1C(C2)N(C)CC3 (stereo not given)	none
Cc1cc(C)cc(N2C(=O)NC(=O)/C(=C\c3cccn3-c3ccc(Cl)cc3)C2=O)c1	none
c1ccc2c(c1)CNCc1cnnn1-2	none (no result: Dyrk1A ADPGlo, Bfl-1 A1 inh)
O=c1[nH]c(=S)[nH]c(O)c1/C=C1/C=c2ccccc2=N1	Beta2AR agonist 52
O=C1NC(=O)N(c2ccccc2)C(=O)/C1=C/c1ccc(Sc2ccccc2)o1	none
COc1cc(/C=C(/C)[N+](=O)[O-])ccc1OCc1ccccc1Cl	Bfl-1 A1 inh inconclusive, Beta2AR agonist 48
Cc1ccc(/C=C2\C(=O)NC(=S)N(c3ccccc3F)C2=O)s1	Beta2AR agonist 71
C[CH2][Hg][S]c1ccccc1C(=O)O	none
CN1C(=O)/C(=C/c2cccn2-c2ccc3ccccc3c2)C(=O)NC1=S	Beta2AR agonist 47
Cc1cccc(NC(=O)COC(=O)c2cc(C)n(C3CC3)c2C)c1	none
Cc1cc(C)cc(N2C(=O)NC(=O)/C(=C\c3cccn3-c3ccccc3)C2=O)c1	none
COc1ccc(CN(CCc2c[nH]c3ccccc23)Cc2ccc(OC)cc2)cc1	none (no result: Dyrk1A ADPGlo, Bfl-1 A1 inh)
CNCC[C@@H](Oc1ccc(C(F)(F)F)cc1)c1ccccc1	none
CC1CN(c2ccccn2)C(C)CN1C(=O)C(O)(c1ccccc1)c1ccccc1 (stereo not given)	none (no result: Bfl-1 A1 inh)
O=C1NC(=S)NC(=O)C1=Cc1cccn1-c1ccc(O)cc1	Beta2AR agonist 71 (no result: Bfl-1 A1 inh)
C=C(C=O)CC1CC(O)[C@]2(C)OC3CC4OC5C[C@]6(C)O[C@]7(C)CCC8OC9C[C@]%10(C)OC%11C(C)=CC(=O)OC%11CC%10OC9C[C@@H](C)C8OC7CC6O[C@]5(C)CC5OC5C4OC3CC2O1 (stereo not given in full)	Beta2AR agonist 107
COc1cc2c(c(OC)c1OC)-c1ccc(SC)c(=O)cc1C(NC(C)=O)CC2 (stereo not given)	none (no result: Bfl-1 A1 inh)
CCn1c(O)c(C=Nc2ccc(N3CCOCC3)c(Br)c2)c(=O)n(CC)c1=S	dFosB act 24
COCC(=O)N1Cc2ccccc2-n2nncc2C1	none (no result: Dyrk1A ADPGlo, Bfl-1 A1 inh)
CN(CC=CCN(C)P(=S)(N1CC1)N1CC1)P(=S)(N1CC1)N1CC1	none (no result: Bfl-1 A1 inh)
C[C@@H]1C(=O)O[C@H]2[C@H](O)[C@]34[C@@H]5OC(=O)[C@]3(OC3OC(=O)[C@H](O)C34[C@H](C(C)(C)C)[C@@H]5O)[C@@]12O (stereo not given in full)	none (no result: Bfl-1 A1 inh)
CC12C=CC(=O)C=C1CC(O)C1C2CCC2(C)C1CCC2(C)O (stereo not given)	none (no result: Bfl-1 A1 inh)
CCn1nc(-c2cccs2)nc2c(=O)n(C)c(=O)nc1-2	Dyrk1A ADPGlo 63, Beta2AR agonist 102 (no result: Bfl-1 A1 inh)
CC(=O)OC1(C)CC(C)C(=O)C(C(O)CC2CC(=O)NC(=O)C2)C1 (stereo not given)	Beta2AR agonist 68 (no result: Bfl-1 A1 inh)
O=C1CCC[C@@H]2C[C@@]3(C[C@@H]4CCN1[C@H]24)Nc1cc(Cl)ccc1NC3=NCc1ccccc1	none (no result: Bfl-1 A1 inh)
C[C@@H]1C[C@@H]([C@H](O)CC2CC(=O)NC(=O)C2)C(=O)[C@@H](C)C1	none (no result: Dyrk1A ADPGlo)
Cc1cc(/C=C2\C(=O)NC(=O)N(Cc3ccccc3)C2=O)c(C)n1C1CC1	dFosB act 43
CN1C2CCC1CC(OC(=O)CCN1CCCC1)C2 (stereo not given)	none
O=c1[nH]c(=S)n(-c2ccccc2)c(O)c1/C=N/N1CCCCC1c1cccnc1 (stereo not given)	dFosB act 39
O=C1NC(=O)N(c2ccccc2F)C(=O)/C1=C/c1ccc(Sc2nc3ccccc3[nH]2)o1	dFosB act 27 (no result: Dyrk1A ADPGlo)
CCC(C)C1NC(=O)C(NC(=O)C(CC(C)C)N(C)C(=O)C2CCCN2C(=O)C(C)O)C(C)OC(=O)C(Cc2ccc(OC)cc2)N(C)C(=O)C2CCCN2C(=O)C(CC(C)C)NC(=O)[C@H](C)C(=O)[C@H](C(C)C)OC(=O)CC1O (stereo not given in full)	Beta2AR agonist 42 (no result: Bfl-1 A1 inh)
NC(N)=Nc1ccc2[nH]c3c(c2c1)C[C@@]1(O)[C@H]2Cc4ccc(O)c5c4[C@@]1(CCN2CC1CC1)[C@H]3O5	dFosB act 41
CN1CCCC1c1ccc(=O)[nH]c1 (stereo not given)	none (no result: Bfl-1 A1 inh)
c1ccc2c(c1)-c1cccc3cccc-2c13	none
COc1cc2c(c(OC)c1OC)-c1ccc(SC)c(=O)cc1C(N)CC2 (stereo not given)	none (no result: Bfl-1 A1 inh)
